Compound activity: PubChem, National Center for Advancing Translational Sciences (NCATS)
TDP1 cell noCPT: qHTS for Inhibitors of human tyrosyl-DNA phosphodiesterase 1 (TDP1): qHTS in cells in absence of CPT. DT40 Tdp1-/- hTDP1 cells, no CPT, ATP luminescence, 48 h. Potency, µM (highest dose often 46.2 µM), without a hit: at the highest dose activity change, negative = growth inhibition, actives largely listed as inhibitors. hit rate 15% among 420,000. AID 686978, 2013; also: potency is read from the fitted curve at half-maximal effect; nearly all actives have a fitted effect of over 55% in size
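Luminescent ATP content (CellTiter-Glo) served as the growth readout. Knockout chicken DT40 cells expressing human TDP1 were exposed to compounds without camptothecin for a minimum 48 hr at 37 °C.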
TDP1 cell CPT: DT40-hTDP1 cell growth loss with CPT; chicken DT40 Tdp1-/-;hTDP1 cells + 20 nM CPT, ATP luminescence, 48 h; AID 686979; Potency, µM (series often up to 46.2 µM), inactives show at the highest dose activity change, negative = growth inhibition, actives largely listed as inhibitors; hit rate 12% among 420,000; also: potency is read from the fitted curve at half-maximal effect; nearly all actives have a fitted effect of over 55% in size
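Chicken DT40 Tdp1-/- cells stably complemented with human TDP1 were seeded at 400 cells/well in medium containing 20 nM camptothecin, exposed to pin-transferred compounds, and grown at 37 °C for at least 48 hr. Viability was read as ATP luminescence.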
ALOX12 inh: inhibitors of human 12S-lipoxygenase ALOX12; P18054; purified 12hLO, xylenol orange hydroperoxide absorbance; Potency, µM (top dose mostly 108 µM), without a hit: top-dose activity change, negative = inhibition, actives largely listed as inhibitors; hit rate 1.1% among 580,000; AID 1671190; also: potency is read from the fitted curve at half-maximal effect
Target sequence (P18054 whole entry, looked up): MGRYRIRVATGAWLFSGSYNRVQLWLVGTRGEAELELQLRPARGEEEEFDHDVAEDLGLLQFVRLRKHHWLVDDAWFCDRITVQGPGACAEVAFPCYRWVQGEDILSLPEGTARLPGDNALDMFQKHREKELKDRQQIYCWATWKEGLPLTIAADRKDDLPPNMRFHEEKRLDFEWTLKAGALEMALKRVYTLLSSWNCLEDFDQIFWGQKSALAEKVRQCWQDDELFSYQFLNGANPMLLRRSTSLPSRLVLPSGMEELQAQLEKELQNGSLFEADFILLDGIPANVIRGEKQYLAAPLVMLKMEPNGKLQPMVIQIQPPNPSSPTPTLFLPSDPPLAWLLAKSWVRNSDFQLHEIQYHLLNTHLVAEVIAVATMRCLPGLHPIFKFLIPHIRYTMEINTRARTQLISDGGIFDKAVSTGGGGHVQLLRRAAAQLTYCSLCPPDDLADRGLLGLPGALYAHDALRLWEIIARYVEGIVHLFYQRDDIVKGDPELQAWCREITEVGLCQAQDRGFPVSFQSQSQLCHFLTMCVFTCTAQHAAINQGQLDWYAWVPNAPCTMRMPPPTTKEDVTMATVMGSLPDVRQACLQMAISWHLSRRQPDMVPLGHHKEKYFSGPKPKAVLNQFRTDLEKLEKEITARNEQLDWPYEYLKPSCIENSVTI
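Hydroperoxide product was detected by ferrous iron/xylenol orange as the 573 to 405 nm absorbance ratio. Arachidonic acid at 40 uM (final) was turned over for 30 min at room temperature by 150 nM human 12hLO, pH 7.0 Hepes buffer, after 15 min compound preincubation.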
HT1080-NT tox: kills 2HG-producing HT-1080-NT fibrosarcoma cells. Potency, µM (top dose mostly 46.1 µM), inactives show top-dose activity, negative = less viability, actives largely listed as cytotoxic. hit rate 1.6% among 360,000. HT-1080-NT fibrosarcoma viability, CellTiter-Glo ATP luminescence, 48 h;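 also: NT is the 2HG producing partner of a matched IDH1 knockdown line; potency is read from the fitted curve at half-maximal effect; 0% = DMSO-treated cells and -100% = media-only wells without cells; nearly all actives have a fitted effect of over 55% in size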
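Viability by CellTiter-Glo luminescence after 48 h compound exposure at 37C of HT-1080-NT cells (750/well, RPMI, 5% FBS). % activity scaled between DMSO wells and medium-only wells, then curve-fitted and categorized by curve class.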
HT1080 IDH1KD tx: toxicity to HT-1080 IDH1 knockdown cells (counter line) | hit rate 2% among 360,000 | HT-1080 IDH1 knockdown viability, ATP luminescence, 48 h | Potency, µM (highest dose often 46.1 µM), for the others: at the highest dose activity, negative = toxicity, most hits filed as cytotoxic;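 also: potency is read from the fitted curve at half-maximal effect; 0% = DMSO wells and -100% = cell-free medium wells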
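Using the IDH1-knockdown HT-1080 line run in the same batch and compound series as the NT line, viability after 48 h at 37 °C was determined by CellTiter-Glo luminescence and expressed as % activity.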
IL-1B inflam inh: inhibitors of inflammasome signaling (IL-1 beta secretion). hit rate 4.7% among 360,000. activity change, % at 57.5 µM. AID 743279. THP-1 LPS/ATP IL-1B secretion, AlphaLISA, 16 h; hits give low values; in the data active = activity change below about -50%; inconclusive = mostly about -30% to -49%
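THP-1 cells pretreated 1 hr with compounds (up to 57.5 uM final), then stimulated with LPS (250 ng/mL final) plus ATP (1.25 mM final); secreted IL-1B measured by AlphaLISA after 16 hr, decreased signal indicating inhibition.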
The depositor's hits bear a star; ? = inconclusive; / = no result shown; [ ] = another dose, or the depositor's remark. The entries come from a sample that favours hits as a whole. Unless noted, calls follow the shape of the dose curve; as a rule, active = well fitted curve in the direction sought with a large enough effect; inconclusive = small, poorly fitted or top-dose-only effect, or another doubt; inactive = no such curve, though single readings can be large; an effect the other way counts as inactive or inconclusive. Unless noted, % is scaled to controls: 0 for no effect and ±100 for the full control effect.

SMILES	TDP1 cell noCPT	TDP1 cell CPT	ALOX12 inh	HT1080-NT tox	HT1080 IDH1KD tx	IL-1B inflam inh
CCOc1ccc(C(=O)/C=C/c2cn(CN3CCN(C)CC3)c3ccccc23)cc1	?	-20.0%	-21.5%	-28.0%	?	-20.6
NS(=O)(=O)c1ccc(Sc2nc3ccccc3s2)c([N+](=O)[O-])c1	10.3µM*	9.2µM*	141.4%	?	7.31µM*	-99.2*
Cc1cccc(NC(=O)c2ccc(S(=O)(=O)N3CCCCCC3)cc2)n1	13µM*	-3.6%	7.9%	-18.3%	-5.1%	-69.6*
COc1ccccc1-c1nc(S(=O)(=O)c2ccccc2)c(N2CCCCC2)o1	?	?	?	12.7%	7.5%	-15.5
NS(=O)(=O)c1ccc(NC(=O)/C=C/c2cn(-c3ccccc3)nc2-c2cccc(Cl)c2)cc1	29.1µM*	?	?	?	?	13.9
O=C(c1ccc(C(F)(F)F)cc1)N1CCC(N2CCCS2(=O)=O)CC1	/	/	-5.2%[6.33 µM]	/	/	/
O=C1Nc2ccc(Br)cc2C(=O)N2CCN(C(=O)c3cccc(F)c3)C[C@H]12	/	/	-16.4%[176 µM]	/	/	/
CCn1cnnc1CC1CCN(C(=O)c2cc(-c3ccc(C)c(C)c3)nc3ccccc23)CC1	/	/	52.9%	/	/	/
CCOc1ccc(C(O)(c2ccccc2OC)C(CN2CCCC2)c2ccccc2)cc1 (stereo unspecified)	8.2µM*	11.6µM*	-29.3%	-15.7%	-2.6%	?
CCOC(=O)NC(Nc1cccc(F)c1)(C(=O)OCC)C(F)(F)F (stereo unspecified)	/	/	8.9%	/	/	/
CN(C)CCNC(=O)C1(C)CN(Cc2ccccc2)Cc2ccc(N3CCOCC3)nc21 (stereo unspecified)	/	/	17.8%[176 µM]	/	/	/
O=C(NC1CCCCC1)C(c1ccc(F)cc1)N(Cc1ccco1)C(=O)Cn1nnc2ccccc21 (stereo unspecified)	-15.6%	-23.0%	4.3%	-16.6%	-27.7%	9.3
COc1ccc(C2N(C(=O)CN3CCOCC3)CCCN2S(=O)(=O)c2ccc(C)cc2)cc1 (stereo unspecified)	/	/	-10.1%	/	/	/
CCC(CC)C(=O)Nc1nnc(SCC(=O)N2CCN(c3ccccc3OC)CC2)s1	20.6µM*	20.6µM*	-0.9%	-10.6%	-9.3%	-14.6
CCN1C(=O)/C(=C\c2ccncc2)SC1=Nc1ccc(C)c(C)c1	16.4µM*	?	-17.8%	-1.6%	-15.9%	-100.2*
CCCCN1C(=O)c2[nH]nc(-c3ccccc3O)c2C1c1ccc(OCc2ccccc2)c(OC)c1 (stereo unspecified)	20.6µM*	?	3.8%	/	/	/
O=C(NCc1ccco1)C1CCN(c2nc3ccccc3n2Cc2ccccc2F)CC1	?	16.4µM*	?	11.3%	-8.5%	?
COc1ccc2c(c1)C(=O)C(=O)N2CCS(=O)(=O)c1ccccc1	2.31µM*	7.31µM*	-9.5%	-6.9%	6.7%	-8.6
CCCn1c(O)c(C=Nc2ccccc2)sc1=S	?	-4.7%	?	-19.1%	-3.7%	-9.0
CN(CCOc1ccc(Br)cc1)c1ccc(S(=O)(=O)N2CCOCC2)cn1	/	/	1.8%	/	/	/
CCNC(=O)N1CC(c2nnc(-c3ccncc3)o2)C2(CCOCC2)C1 (stereo unspecified)	/	/	40.1%	/	/	/
O=C(O)C1CCN(c2nc(-c3ccccc3)c3cc(Br)ccc3n2)CC1	?	-8.3%	-19.7%	-17.8%	-0.7%	27.3
c1cc2c(cc1-c1csc(NNC3=NCCCCC3)n1)OCCO2	4.61µM*	3.26µM*	?	-26.6%	-13.6%	-101.5*
O=C(NCCc1noc(-c2ccccc2)n1)c1ccoc1	/	/	28.7%	/	/	/
COc1ccc(C2CCCN2C(=S)Nc2ccc(C)c(C)c2)cc1OC (stereo unspecified)	?	9.4%	3.2%	-5.1%	9.2%	-17.9
SMILES	TDP1 cell noCPT	TDP1 cell CPT	ALOX12 inh	HT1080-NT tox	HT1080 IDH1KD tx	IL-1B inflam inh
CC(=O)c1cn(CC(=O)Nc2ccccc2Cl)c2ccccc12	9.2µM*	16.4µM*	0.0%	0.5%	?	32.0
Cc1ccc(N2C(=O)CC(c3cccs3)C3=C2CCCC3=O)cc1 (stereo unspecified)	/	/	-2.2%	/	/	/
CSCCC(NS(=O)(=O)c1cccc(C(F)(F)F)c1)C(=O)N(C)Cc1ccc2c(c1)OCCO2 (stereo unspecified)	?	?	?	-0.1%	-1.0%	-0.8
Cc1oc(-c2ccccc2)nc1CC(=O)NCC(C)(C)N1CCOCC1	/	/	-11.4%	/	/	/
Cc1ccc(C(=O)N2CCCCCCNC(=O)[C@@H]3CCC[C@@H]32)s1	/	/	29.3%	/	/	/
CN(C)c1cc[n+](CC(=O)Nc2ccc(OC(F)F)cc2)cc1	14.6µM*	23.1µM*	?	-20.4%	?	-11.7
O=C(NCC(=O)N1CCN(c2ccc(C(F)(F)F)cn2)CC1)c1ccc(Br)o1	6.51µM*	20.6µM*	-0.8%	1.0%	0.1%	9.1
Cc1cccc(NC(=S)NC(C)CCc2ccccc2)c1 (stereo unspecified)	?	?	39.8µM*	-9.6%	0.5%	-95.7*
CCN(CC)c1nc(C=Cc2ccc(N(C)C)cc2)c2nccnc2n1	20.6µM*	23.1µM*	?	4.4%	14.2%	-24.1
COc1ccc(NC(=O)CN2C(=O)CSc3ccc(S(=O)(=O)N(C)C)cc32)cc1Cl	?	23.1µM*	-11.5%	/	/	/
Cc1ccc(Oc2ccc(OCC(=O)NC3CCS(=O)(=O)C3)cc2)cc1 (stereo unspecified)	16.4µM*	23.1µM*	-0.4%	?	?	-19.2
CS(=O)(=O)N1Cc2ccccc2CC1C(=O)Nc1ccccc1C(N)=O (stereo unspecified)	-22.7%	23.1µM*	0.0%	2.7%	10.0%	19.3
COc1ccc(C(=O)Nc2nc(-c3cccs3)cs2)cc1	?	?	?	5.1%	4.8%	-72.0*
S=C(Nc1ccc(Cl)cc1)N(CCCN1CCOCC1)Cc1ccco1	-4.1%	19.9%	-12.8%	3.6%	5.0%	-0.5
CCCN1C(=O)/C(=C/c2ccc(C)o2)SC1=Nc1ccc(OC)cc1	8.2µM*	9.2µM*	12.6µM*	?	?	-12.1
O=C(Cn1c2ccccc2c(=O)c2ccccc21)Nc1ccccc1F	?	13µM*	?	-2.1%	-24.1%	-7.5
COC(=O)c1c(C)cc(O)cc1O	1.6%	10.8%	-1.9%	-0.8%	2.1%	14.9
Cc1ccc(S(=O)(=O)N/N=C/c2cc(Br)ccc2O)cc1	-9.6%	?	-20.3%	-29.2%	-26.7%	21.8
Cc1cc(C)c2cc(CN(CC3CCCO3)C(=S)NCc3ccco3)c(=O)[nH]c2c1 (stereo unspecified)	?	?	?	-17.2%	-10.7%	?
COc1ccc(-c2cc(-c3cccs3)nc(OC)c2C#N)cc1OC	29.1µM*	?	0.2%	?	?	-8.5
C=CCSC1=N/C(=C\C=C\c2ccccc2)C(=O)S1	/	/	14.1µM*	/	/	/
O=C(/C=C/c1ccccc1Cl)c1cc(Br)ccc1O	/	/	-45.3%	/	/	/
COc1ccc(OC)c(CNC(=O)C2CCCN(c3ncnc4onc(-c5ccc(F)cc5)c34)C2)c1 (stereo unspecified)	-8.4%	4.2%	-7.5%	/	/	/
Nc1nccnc1C(=O)NCc1cccc(Cl)c1	/	/	-16.0%	/	/	/
